GPR151 ag = human GPR151 activation. actives 1% (n = 650,000). activation, % at 11.2 µM. Q8TDV0. PathHunter beta-arrestin GPR151 cells, luminescence; in the data active means activation above about 4.9%;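 further: 0% = median of compound wells and 100% = cells with positive control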
FBW7 activator = human FBW7 E3 ligase activation, primary screen; AlphaScreen FBW7–phospho-cyclin E peptide binding, activator screen; AID 1259310; actives 0.13% (n = 650,000); normalized activity (activation), % at 26.1 µM; Q969H0; in the data active means normalized activity above about 1.9%;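 further: purified mutant Fbw7 with reduced substrate affinity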
TEAD-YAP block = TEAD-YAP interaction inhibition | HEK-TIYL cells, TEAD-Gal4/YAP UAS-luciferase luminescence | inhibition, % at 9.12 µM | actives 1.4% (n = 640,000) | AID 1259422; in the data active means inhibition above about 32%;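 further: 0% = median of test compound wells and 100% = reference inhibitor wells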
MITF inh = human MITF inhibition, primary screen | AlphaScreen MITF homodimerization, bead proximity signal | inhibition, % at 2.6 µM | actives 0.91% (n = 650,000) | AID 1259374; in the data active means inhibition above about 50%;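 further: 0% = vehicle wells with protein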
Target sequence (O75030 whole entry, looked up): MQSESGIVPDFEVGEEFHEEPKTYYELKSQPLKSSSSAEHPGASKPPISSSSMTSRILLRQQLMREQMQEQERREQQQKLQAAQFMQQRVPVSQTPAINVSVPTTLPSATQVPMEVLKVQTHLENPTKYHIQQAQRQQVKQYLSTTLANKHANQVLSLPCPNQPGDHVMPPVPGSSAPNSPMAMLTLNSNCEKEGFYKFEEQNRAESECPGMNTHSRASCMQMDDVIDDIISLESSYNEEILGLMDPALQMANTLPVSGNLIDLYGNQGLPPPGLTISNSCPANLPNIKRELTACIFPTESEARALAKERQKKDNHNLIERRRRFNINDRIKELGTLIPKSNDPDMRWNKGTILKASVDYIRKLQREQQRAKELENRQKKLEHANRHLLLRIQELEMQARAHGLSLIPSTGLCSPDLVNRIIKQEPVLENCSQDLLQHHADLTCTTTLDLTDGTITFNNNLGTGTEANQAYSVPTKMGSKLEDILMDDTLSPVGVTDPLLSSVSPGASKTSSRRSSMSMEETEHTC
* = called active by the depositor; . = no result given. This is a sample that favours compounds with a hit; in the whole collection about 3.5% have one here.

SMILES | GPR151 ag | FBW7 activator | TEAD-YAP block | MITF inh
N#CC1=C(N)Oc2c(ccc3ccccc23)C1c1cccc([N+](=O)[O-])c1 (stereo not given) | -1.4 | -0.3 | 66.0* | -6.2
O=C(Nc1cccc(O)c1)c1cc(-c2cccs2)on1 | -3.6 | 0.7 | 77.4* | 12.9
COCCn1c(Cc2ccccc2)nnc1SCC(=O)NC(C)(C)C | 0.0 | 0.0 | 58.9* | -13.1
COc1ccc([C@@H]2CCN(C(=O)c3cc(F)cc(F)c3)C[C@H]2O)cc1 | -0.5 | 0.1 | -8.6 | -8.4
CCCOc1ccc(/C(O)=C2\C(=O)C(=O)N(CCCN(C)C)C2c2ccc(OC)c(OC)c2)c(C)c1 (stereo not given) | -1.8 | 0.3 | 32.8* | 15.4
C/C(CC(=O)Nc1cccc(C(F)(F)F)c1)=N\NC(=O)c1ccc2ccccc2c1 | 0.4 | -0.1 | 51.5* | 6.8
CC(=N/NC(=O)c1ccc(C)cc1)/C(C)=N/O | -1.6 | -0.2 | 71.0* | -1.4
COc1cccc2c1CC(c1nc3ccc(-c4ccnc(N)n4)cc3[nH]1)CO2 (stereo not given) | -0.6 | 0.0 | 50.0* | 7.9
COc1ccc(S(=O)(=O)Nc2cc3c4c(oc3c3ccccc23)CCCC4=O)cc1 | 1.3 | 0.0 | 55.6* | 12.5
O=C(c1ccc2c(=O)n(-c3ccccc3)c(=S)[nH]c2c1)N1CCOCC1 | -1.0 | -0.1 | -5.2 | -2.0
Cc1nc2nc(-c3cccs3)cn2nc1C | -4.6 | 0.0 | -22.8 | 6.0
Cc1ccc(C#N)c(SCC(=O)Nc2ccccc2C(=O)O)n1 | -1.8 | -0.1 | 33.3* | -12.6
Cc1cc(Cl)cc(Br)c1OCCCN1C(=O)NC(C)(C)C1=O | -0.3 | -0.3 | -0.9 | -1.8
N#Cc1ccc(COC(=O)CCC(=O)c2cccs2)cc1 | -0.8 | 0.1 | 4.0 | 6.8
CC(=O)N(C1=C(N2CCCC2)C(=O)c2ccccc2C1=O)c1ccccc1C | -4.9 | 0.5 | 91.9* | 31.4
CCOc1cccc(C2C(C(=O)OCCSCC)=C(C)NC3=C2C(=O)C(C(=O)OC)C(C)C3)c1 (stereo not given) | -0.2 | 1.9* | -18.9 | 14.3
CCOC(=O)c1c(NC(=O)c2ccc(S(=O)(=O)N3CCCCC3C)cc2)sc2c1CC(C)(C)NC2(C)C (stereo not given) | 0.0 | 0.0 | -0.2 | -3.0
COc1ccc(-c2nnc(/C=C/c3cccs3)o2)cc1 | -11.4 | 0.5 | 72.4* | 10.0
CCOC(=O)CSc1nnc(CNc2ccc(C)cc2C)n1CC | -0.1 | -0.1 | 4.8 | 8.1
O=S(=O)(c1cccc(F)c1)N1CCC(c2nc3ccccc3o2)CC1 | 0.3 | 0.1 | 2.6 | 9.3
CC1(OC(=O)CCc2ccccc2)C(=O)C=C2C=C(c3ccsc3)OC=C2C1=O (stereo not given) | -0.2 | -0.1 | . | -0.4
CCN(CC)C(=O)C1CCCN(c2nc(Nc3ccc(Oc4ccccc4)cc3)c3ncn(C4CCCCC4)c3n2)C1 (stereo not given) | -0.1 | 5.4* | 5.3 | 11.4
Fc1ccc2c(c1)nc(N1CCCCC1)c1nccn12 | -0.6 | -0.2 | -9.6 | -5.0
OC(c1ccc(Br)cc1)c1nc(-c2ccncc2)no1 (stereo not given) | 2.1 | -0.2 | 1.1 | 4.5
CC(=O)Nc1cccc(NC(=O)CSc2ccc(-c3nc4cc(C)c(C)cc4[nH]3)cn2)c1 | -1.0 | -0.2 | -45.1 | -13.1
SMILES | GPR151 ag | FBW7 activator | TEAD-YAP block | MITF inh
O=C1CCCN1CCCNc1nc(N2CCOCC2)nc2c1ncn2-c1ccccc1 | 3.7 | 0.0 | 66.9* | 2.9
CCOc1cccc(CN2CCCCCC2)c1O | 0.0 | 0.2 | -0.7 | 9.6
O=C1OC(c2ccc([N+](=O)[O-])cc2)=N/C1=C\c1ccccc1 | -0.8 | -0.1 | -3.7 | 9.5
COc1cccc(Nc2c(-c3ccc(C)c(C)c3)c(=O)c2=O)c1 | 1.0 | 0.1 | 48.8* | -3.7
COc1ccc(C(=O)NC(=S)N2CCN(c3ccc([N+](=O)[O-])cc3)CC2)cc1 | 0.2 | 0.2 | -1.0 | 17.4
Cc1sc(NC(=O)c2ccccc2Cl)c(C#N)c1C | 3.1 | 2.6* | -44.9 | 0.4
CCCCOC(=O)c1ccc(NC(=O)COc2ccc(Cl)cc2Cl)cc1 | -0.2 | 0.1 | 7.6 | 10.6
O=C(c1cscn1)N1C2CCC1CC(c1ccc(F)cc1)C2 (stereo not given) | 0.0 | 0.0 | 5.3 | 7.7
CCOC(=O)c1ccc(NC(=O)CC23CC4CC(CC(C4)C2)C3)cc1 | -0.7 | 0.0 | 69.3* | 9.8
Cc1cc(-n2c(C)nc3ccccc3c2=O)ccc1NC(=O)Cc1ccc(Cl)cc1 | -0.5 | -0.1 | -5.2 | 4.7
Cc1nn2c(N)cc(-c3ccccc3)nc2c1-c1ccc(Cl)cc1 | -0.9 | 0.3 | 2.1 | -21.9
O=C(CNC(=O)c1ccc2c(c1)OCO2)N=Nc1c(O)[nH]c2ccccc12 | 3.4 | -0.1 | 11.1 | 2.3
CC(C)Nc1c2ccccc2nc2ccccc12 | 0.9 | 0.3 | 73.5* | -5.2
O=C1NC2(CCN(Cc3cccc4cccnc34)CC2)Oc2ccccc21 | 0.3 | -0.1 | -5.8 | -7.1
